From PubChem BioAssay (NCATS) come the findings set out here.

Experiment [1] in a line: Quantitative High-Throughput drug screen in 47 multiple myeloma cell lines against the NCATS MIPE library collection: OPM2_DSMZ cell viability assay (AID 1919872). Note: nearly all actives have a fitted effect of over 30% in size. The method, boiled down: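 Luminescent ATP measurement with CellTiter-Glo gives viability, scaled between DMSO-only wells (100%) and media-only wells (0%). Cells, 500 per well, faced library compounds for 48 hours at 37C.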

A short description of experiment [2]: Quantitative High-Throughput drug screen in 47 multiple myeloma cell lines against the NCATS MIPE library collection: KMS11_JCRBsus cell viability assay (AID 1919873). Note: nearly all actives have a fitted effect of over 50% in size. In a few lines:
(§1)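 ATP-based CellTiter-Glo luminescence after 48 h drug exposure (37 °C, 5% CO2) of 500 myeloma cells per well. DMSO-only wells set 100% viability, media-only wells 0%; MIPE 4.0 library added by pin tool.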

A short description of experiment [3]: Quantitative High-Throughput drug screen in 47 multiple myeloma cell lines against the NCATS MIPE library collection: KMS28BM_JCRB cell viability assay (AID 1919874). Note: nearly all actives have a fitted effect of over 35% in size. The method, boiled down:
as §1

A short description of experiment [4]: qHTS drug screen for cell cycle checkpoint inhibitors in PARPi-resistant BRCA-mutant ovarian cancer cell lines. (AID 1963452; calls by dose curve). The following applies: PEO1/OlaR viability, CellTiter-Glo luminescence, 96 h; for Z-AUC: stronger effect = lower value. The method, boiled down: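 PEO1, PEO4 and PEO1/OlaR ovarian cancer cells, 600 per well, exposed 96 h at 37C to a dilution series. Viability read by CellTiter-Glo luminescence, normalized to DMSO and empty wells; activity summarized as Z-AUC.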

A short description of experiment [5]: qHTS profiling for inhibitors of Plasmodium falciparum proliferation (AID 504749).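 For activity, negative = inhibition: 0% = DMSO vehicle and full inhibition = artemisinin control.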 Note: nearly all actives have a fitted effect of over 60% in size. The following applies: P. falciparum in erythrocytes, SYBR Green DNA, 72 h. The method, boiled down:
(§2)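 SYBR Green fluorescence of parasite DNA, read after lysis and overnight dark incubation, measured growth over 72 h in erythrocyte culture at 0.3% parasitemia and 2.5% hematocrit. Data normalised to DMSO and 0.29 uM artemisinin, with plate-drift correction.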
A general note: In qHTS, concentration-response curves come from the screen itself.

A further experiment concerns 3D7. Described as above. The following applies: P. falciparum in erythrocytes, SYBR Green DNA, 72 h; series mostly up to 28.7 µM. In a few lines:
as §2

In a further experiment the test system is 7G8. Described as above. The conditions noted are these: P. falciparum in erythrocytes, SYBR Green DNA, 72 h; series mostly up to 28.7 µM. The method, boiled down: as §2
The next experiment relates to AA1029. Described as above. The conditions noted are these: P. falciparum in erythrocytes, SYBR Green DNA, 72 h; series mostly up to 28.7 µM. In a few lines:
as §2

Experiment [6] in a line: qHTS for identification of novel therapeutic agents for treatment of microphthalmiaassociated transcription factor (MiT) renal cell carcinoma (RCC) (AID 1963991; calls by dose curve). The following applies: CellTiter-Glo, 48 h; for z-score: stronger effect = lower value. The method, boiled down: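 Three TFE3-fusion RCC cell lines (UOK109, UOK124, UOK145), 500 cells/well, were exposed to the 1912-compound MIPE 4.0 library for 48 hours at 37 C. Viability was read by CellTiter-Glo luminescence, normalised to DMSO (100%) and empty wells (0%), with 11-concentration curve fits.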

Setting [7] is: measured here: PEO1 parental Z-AUC.
Where [8] appears, read: TFE3-RCC UOK109 viability, measured here: UOK109 Z-AUC.
[9] abbreviates: TFE3-RCC viability, measured here: UOK124 Z-AUC.
Setting [10] is: TFE3-RCC viability, measured here: UOK145 Z-AUC.
Where [11] appears, read: at 28.7 µM (top of the series), parasite line A.
The mark [12] stands for this setting: at 28.7 µM (top of the series), parasite line B.

Results filed as inconclusive are left out. Activity calls are given as the source filed them. Unless noted, calls come from the whole dose curve; as a rule, active = well fitted curve in the direction sought with a large enough effect; inconclusive = small, poorly fitted or top-dose-only effect, or another doubt; inactive = no such curve, though single readings can be large; an effect the other way counts as inactive or inconclusive.
Potency is the fitted concentration of half-maximal effect.

On to `O[C@@H](CNC[C@H](O)[C@H]1CCc2cc(F)ccc2O1)[C@@H]1CCc2cc(F)ccc2O1`, for which the Potency in [1] was 18.7 µM (active); in [2] it was 7.43 µM (active).
Turning to `C[C@@H]1C[C@H]2[C@@H]3CCC4=CC(=O)C=C[C@]4(C)[C@@]3(Cl)[C@@H](O)C[C@]2(C)[C@@]1(OC(=O)c1ccco1)C(=O)CCl`, the Potency in [1] was 23.5 µM (active).
As to `CCn1cc(C(=O)O)c(=O)c2cc(F)c(N3CCNCC3)cc21`, the Potency entry (in [1]; in [2]; in experiment [3]; in the experiment on 3D7; in the experiment with 7G8; in the experiment on AA1029) was “inactive” each time. Moreover, the Z-AUC in experiment [4] is 0.488 (inactive); in experiment [4] (setting [7]), 0.343; in [4] (measured here: PEO4 Z-AUC) it was 0.192. In addition, the activity, negative = inhibition is -24.5% (inactive) in [5] (at 12.8 µM (top of the series), parasite line A) and -18% (inactive) in experiment [5] (at 12.8 µM (top of the series), parasite line B).
Regarding `CCCN[C@H]1CCc2nc(N)sc2C1`, the Potency result (in experiment [1]; in experiment [2]; in experiment [3]; in the experiment on 3D7; with 7G8; with AA1029) was “inactive” throughout. Besides, the Z-AUC was -0.0876 (inactive) in experiment [4], -1.06 in experiment [4] (setting [7]) and -0.574 in [4] (measured here: PEO4 Z-AUC). In addition, the z-score in experiment [6] (setting [8]) turned out to be 0.498; in [6] (setting [9]), 0.618; in experiment [6] (setting [10]) it was 0.718. Also, the activity, negative = inhibition in experiment [5] (setting [11]) is 16.7% (inactive); in experiment [5] (setting [12]), 18.6% (inactive).
`O=C(O)C1CCCN(CCC=C(c2ccccc2)c2ccccc2)C1` (stereo unspecified): the Potency entry in experiment [1], in [2] and in experiment [3] was “inactive” throughout. Further, the Z-AUC in experiment [4] was 1.76 (inactive); in [4] (setting [7]) it was 1.39; in experiment [4] (measured here: PEO4 Z-AUC), 1.34.
Take `CC(C)C[C@H](NC(=O)[C@H](CCc1ccccc1)NC(=O)CN1CCOCC1)C(=O)N[C@@H](Cc1ccccc1)C(=O)N[C@@H](CC(C)C)C(=O)[C@@]1(C)CO1`: the Potency in experiment [1] was 0.0166 µM (active); in [2], 0.0053 µM (active); in experiment [3], 0.0053 µM (active); in [4], 0.0098 µM (active); in experiment [6] (TFE3-RCC UOK109 viability, active = Z-AUC below -0.8 in all three lines), 1.48 µM (active). Besides, the Z-AUC in experiment [4] (setting [7]) was -3.02; in [4] (measured here: PEO4 Z-AUC) it was -2.77. Further, the figures for the z-score in experiment [6] (setting [8]), in [6] (setting [9]) and in experiment [6] (setting [10]) were -1.85, -2.71 and -3.3, respectively.
With `OCc1ccc(-c2nn(Cc3ccccc3)c3ccccc23)o1`, the Potency result in experiment [1], in experiment [2] and in [3] was “inactive” in each case. Further, the Z-AUC in [4] was 0.562 (inactive); in [4] (setting [7]), 1.06; in [4] (measured here: PEO4 Z-AUC), 0.997.
As to `C[C@@H](NCCCc1cccc(C(F)(F)F)c1)c1cccc2ccccc12`, the Potency entry in experiment [1], in experiment [2] and in experiment [3] was “inactive” throughout. For the same compound, the Z-AUC is 0.769 (inactive) in experiment [4], 0.263 in experiment [4] (setting [7]) and 0.404 in [4] (measured here: PEO4 Z-AUC). Also, the z-score in [6] (setting [8]) came to 1.16; in experiment [6] (setting [9]), 0.808; in experiment [6] (setting [10]) it was 0.348. Besides, the Potency in experiment [5] (parasite line B) was 5.62 µM (active); with 3D7 it was 11.2 µM (active); in the experiment on 7G8, 1.12 µM (active); in the experiment with AA1029 it was 6.31 µM (active).
`CC(C)C1CCC(C(=O)N[C@H](Cc2ccccc2)C(=O)O)CC1` (stereo partly specified): the figures for the Potency in experiment [1] and in experiment [2] were 0.0093 µM (active) and 16.6 µM (active), respectively. The Potency result in [3] was “inactive”. Also, the Z-AUC in experiment [4] is 1.31 (inactive); in experiment [4] (setting [7]), 1.43; in experiment [4] (measured here: PEO4 Z-AUC) it was 0.601. Also, the z-score is 0.399 in experiment [6] (setting [8]), 0.0648 in [6] (setting [9]) and 0.384 in experiment [6] (setting [10]).
Take `CC(C)(C#N)c1cc(Cn2cncn2)cc(C(C)(C)C#N)c1`: the Potency entry (in experiment [1]; in experiment [2]; in experiment [3]; with 3D7; in the experiment with 7G8; in the experiment on AA1029) was “inactive” throughout. Further, the Z-AUC was 1.1 (inactive) in [4], 1.39 in experiment [4] (setting [7]) and 1.04 in experiment [4] (measured here: PEO4 Z-AUC). Moreover, the results for the z-score in [6] (setting [8]), in experiment [6] (setting [9]) and in [6] (setting [10]) were 0.558, 0.63 and 0.487, respectively. Moreover, the activity, negative = inhibition was 5.33% (inactive) in experiment [5] (setting [11]) and 14.1% (inactive) in [5] (setting [12]).
